Compound activity: PubChem BioAssay, National Center for Advancing Translational Sciences (NCATS)
KB-3-1 tox: qHTS assay for MDR1-selective chemotherapeutics: Primary screen using the parental adenocarcinoma cell KB-3-1; KB-3-1 viability, CellTiter-Glo ATP luminescence, 72 h; Potency, µM (titrated, usually from 46.1 µM), usual class: cytotoxic; actives 1.4% (n = 400,000); also: % is scaled to controls: 0 for no effect and ±100 for the full control effect; nearly all actives have a fitted effect of over 60% in size
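Cells are dispensed, compounds pinned in, plates held at 37 °C for 72 h, then CellTiter-Glo is added and luminescence read after 10 minutes. Cell line: parental KB-3-1 in phenol-red-free DMEM, 10% FBS.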
KB-V1 MDR tox: qHTS assay for MDR1-selective chemotherapeutics: Primary screen using the drug-selected MDR subline cells KB-V1. KB-V1 MDR cells viability, CellTiter-Glo, 72 h. Potency, µM (titrated, usually from 46.1 µM), most hits filed as cytotoxic. AID 1347076, 2019. actives 3.4% (n = 400,000); also: % is scaled to controls: 0 for no effect and ±100 for the full control effect; nearly all actives have a fitted effect of over 60% in size
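KB-V1, DMEM (no phenol red) + 10% FBS; cpd pin-transferred, titration series; 72 h, 37 degrees C; CellTiter-Glo, luminescence. Data normalized, curve-fit.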
PTAP TSG101 blk: qHTS Assay for Iinhibitors of HIV-1 Budding by Blocking the Interaction of PTAP/TSG101; Fluorescence polarization, FITC-PTAP peptide / Tsg101 binding; AID 493005, 2010; 340,000 tested, under 10 active; Potency, µM (highest dose often 115 µM), without a hit: at the top dose activity change, negative = inhibition, most hits filed as inhibitors; active = well fitted inhibition curve with a large enough effect in the main read-out, with a control signal flat, not every such curve was filed as active; inconclusive = small, poorly fitted or top-dose-only effect, or effect the other way, or a change in a side signal; inactive = no such curve, though single readings can be large or run the other way; also: % of control where 0% means no effect
Target sequence (Q99816 whole entry, looked up): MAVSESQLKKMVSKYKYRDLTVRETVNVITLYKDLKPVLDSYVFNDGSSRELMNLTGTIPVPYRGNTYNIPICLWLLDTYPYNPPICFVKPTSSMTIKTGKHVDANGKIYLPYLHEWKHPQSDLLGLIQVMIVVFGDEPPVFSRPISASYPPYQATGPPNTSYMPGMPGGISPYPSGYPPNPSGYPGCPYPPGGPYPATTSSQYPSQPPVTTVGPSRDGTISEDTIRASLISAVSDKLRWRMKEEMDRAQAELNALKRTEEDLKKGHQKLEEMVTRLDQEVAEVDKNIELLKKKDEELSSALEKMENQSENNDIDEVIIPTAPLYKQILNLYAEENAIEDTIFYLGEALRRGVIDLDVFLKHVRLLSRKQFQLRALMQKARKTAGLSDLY
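Fluorescence anisotropy tracks displacement of a FITC-tagged PTAP peptide (50 nM) from the Tsg101 binding domain (10 uM), following a 20 min room-temperature incubation at pH 7.5.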
RGS4 inh: Inhibitors of Regulator of G Protein Signaling (RGS) 4: qHTS; Regulator of G-protein signaling 4 (Homo sapiens), P49798; actives 0.039% (n = 390,000); Transcreener GDP fluorescence polarization, RGS4-accelerated GTP hydrolysis; AID 504845, 2011; Potency, µM (highest dose often 114 µM), for inactives: at the top dose activity change, negative = inhibition, most hits filed as inhibitors; also: % is scaled to controls: 0 for no effect and ±100 for the full control effect; nearly all actives have a fitted effect of over 75% in size
Target sequence (P49798 whole entry, looked up): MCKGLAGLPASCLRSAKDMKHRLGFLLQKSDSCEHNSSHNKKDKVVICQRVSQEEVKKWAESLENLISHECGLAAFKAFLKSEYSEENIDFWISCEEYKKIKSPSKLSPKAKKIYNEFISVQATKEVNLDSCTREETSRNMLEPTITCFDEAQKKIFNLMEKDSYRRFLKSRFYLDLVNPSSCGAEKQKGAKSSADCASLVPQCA
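MLSMR compounds (23 nl, pin-transferred) preincubated 10 min at room temperature with a 500nM (2x) first reagent, then RGS4 at 900nM (2x) plus Transcreener GDP mix added; fluorescence polarization (620/688 nm) read before and after 90 min at 30 °C.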
MCF10A rereplic: A quantitative high throughput screen for small molecules that induce DNA re-replication in MCF 10a normal breast cells | MCF 10A DNA re-replication, Hoechst nuclear intensity, 48 h | Potency, µM (series often up to 46.1 µM), without a hit: top-dose activity, positive = re-replication, hits mostly activators | actives 2.9% (n = 350,000); also: % of control where 0% means no effect; nearly all actives have a fitted effect of over 50% in size
SW480 rereplic: A quantitative high throughput screen for small molecules that induce DNA re-replication in SW480 colon adenocarcinoma cells | Potency, µM (series often up to 46.1 µM), inactives show top-dose re-replication activation, hits mostly activators | AID 624297, 2012 | actives 1.8% (n = 340,000) | SW480 DNA re-replication, Hoechst DNA content imaging, 48 h; also: % of control where 0% means no effect; nearly all actives have a fitted effect of over 55% in size
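SW480 cells exposed to compounds for 48 hr at 37 C, 5% CO2, then Hoechst-stained 40 min. Nuclear DNA content imaged by fluorescence scanning (405 nm excitation, 500-530 nm emission); re-replication scored as increased high-intensity nuclei.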
Active calls of the source: *; i = inactive; ? = inconclusive; nt = no result given; [ ] = remark or other dose. A selection: hits, their analogues and other compounds. The true share with any hit is near 6.6%. Unless noted, calls follow the shape of the dose curve; as a rule, active = well fitted curve in the direction sought with a large enough effect; inconclusive = small, poorly fitted or top-dose-only effect, or another doubt; inactive = no such curve, though single readings can be large; an effect the other way counts as inactive or inconclusive. Potency is read from the fitted curve at half-maximal effect.

SMILES	KB-3-1 tox	KB-V1 MDR tox	PTAP TSG101 blk	RGS4 inh	MCF10A rereplic	SW480 rereplic
COCCNC(=O)c1cc2c(=O)n3cccc(C)c3nc2n1C	3.3µM*	5.8µM*	-5%	11%	?	-1%
CCC1(C)Cc2ccccc2-c2nc(-c3ccccc3)oc(=O)c21 (configuration not stated)	?	16µM*	-1%	-10%	?	6%
Cn1c2c(c(=O)n(C)c1=O)C(C(F)(F)F)(C(F)(F)F)N=C(c1ccccc1Cl)N2	?	?	-3%	33%	4%	-3%
C=CCCC1(C)C(=O)N(c2ccccc2)c2ccccc21 (configuration not stated)	?	?	-1%	5%	?	18µM*
CCC(=O)Nc1ccc2nc3c(=O)n(C)c(=O)n(C)c3nc2c1	i	i	nt	15%	nt	nt
COc1ccc(S(=O)(=O)N2CCC(N3CCN(Cc4ccccc4)C(=O)C3=O)CC2)cc1	i	i	nt	1%	nt	nt
COc1ccc(S(=O)(=O)N2CCCC2CNC(=O)C(=O)Nc2ccc(C)cc2)cc1 (configuration not stated)	i	i	-2%	4%	2%	-84%
Brc1ccc2c(ccc[n+]2CCc2ccccc2)c1	?	i	nt	nt	nt	nt
COc1cccc(C(=O)NCCS(=O)(=O)N2CCCCCC2)c1	i	12µM*	-2%	17%	1%	2%
N=c1c(C(=O)NCC2CCCO2)cc2c(=O)n3ccccc3nc2n1CCCO (configuration not stated)	i	i	nt	-13%	nt	nt
COc1ccc(NC(=O)C2Cc3c(-c4cccc(C(N)=O)c4)ccnc3O2)cn1 (configuration not stated)	?	i	nt	nt	nt	nt
O=c1c(S(=O)(=O)c2ccccc2)cn(Cc2ccc(F)cc2)c2cc(N3CCCC3)c(F)cc12	nt	nt	nt	-10%	nt	nt
Cc1ccc(C)c(Cn2cnc3ccccc3c2=O)c1	i	i	nt	5%	nt	nt
COc1cccc(C(=O)Nc2sc3c(c2C(=O)O)CCCC3)c1	18µM*	?	-1%	8%	10%	-1%
O=C(CN1CCN(S(=O)(=O)c2cc(Br)ccc2Br)CC1)NCc1ccccc1Cl	i	3.7µM*	-1%	-21%	12%	11%
CCC(=O)N(Cc1ccc(C)cc1)Cc1cc2cc3c(cc2[nH]c1=O)OCO3	i	12µM*	-2%	-10%	-5%	-6%
CCOc1ccc(NC(=O)c2cnn3c2NC(C)=C(C(=O)Nc2ccc(Cl)cc2)C3c2ccc(OC)c(OC)c2)cc1 (configuration not stated)	i	i	nt	3%	nt	nt
CCN1CCN(c2cc(C)c3cc(NC(=S)N4CCN(c5ccccc5)CC4)ccc3n2)CC1	i	i	0%	-5%	21µM*	18µM*
C=Cc1ccc(CN2C(=O)N(c3ccc(CC)cc3)S(=O)(=O)c3ccccc32)cc1	?	i	nt	33%	nt	nt
O=C(CSc1c2c(nc3ccccc13)CCC2)Nc1ccc(F)cc1F	nt	nt	nt	2%	nt	nt
COc1ccc(Cl)cc1NC(=O)CN1C(=O)COc2ccc(S(=O)(=O)NC3CCCC3)cc21	i	i	nt	-6%	nt	nt
COc1ccc(-c2nc(C#N)c(N3CCCCC3)o2)cc1	i	i	0%	16%	9%	7%
Oc1ccc(N=Nc2cccc(C(F)(F)F)c2)cc1C=Nc1ccc(N2CCOCC2)cc1	i	i	6%	13%	5.8µM*	?
CCn1nc(C)c(CCN(C)C(=O)Nc2cc(C)cc(C)c2)c1C	i	i	nt	-5%	nt	nt
COc1ccc(-c2noc(N3CCC(C(=O)N4CCN(c5ccccn5)CC4)CC3)n2)cc1	i	5.8µM*	-3%	-10%	20%	-8%
SMILES	KB-3-1 tox	KB-V1 MDR tox	PTAP TSG101 blk	RGS4 inh	MCF10A rereplic	SW480 rereplic
O=C(Nc1ccc(S(=O)(=O)N2CCN(Cc3ccccc3)CC2)cc1)c1cnccn1	10µM*	2.3µM*	-2%	-1%	4%	-3%
Cc1ccccc1Cn1cnc2nc3c(cc2c1=O)CC(C)CC3 (configuration not stated)	i	i	nt	-21%	nt	nt
Cc1ccc(C2=NC3(CCCC3)N=C2SCC(=O)Nc2ccc3c(c2)OCCO3)cc1	i	i	0%	-32%	?	21µM*
CCNC(=S)Nc1ccc(Cl)c(C(F)(F)F)c1	?	23µM*	-2%	-12%	?	?
O=C(C1CCN(Cc2cc(Cl)ccc2O)CC1)N1CCN(Cc2ccccc2)CC1	?	10µM*	0%	5%	13%	11%
C=C(C)c1nc(Oc2ccccc2)nc(Oc2ccccc2)n1	?	i	0%	2%	4.1µM*	?
Cc1cc(C)cc(N/C(N)=N/c2nc(C)cc(C)n2)c1	?	21µM*	-1%	8%	?	?
CC(C)c1cc(/C=C(\C#N)C(=O)NCCCc2ccccc2)cc(C(C)C)c1O	nt	nt	nt	330%[56.9 µM]	nt	nt
Oc1ccc(CN2CCCCC2)c2cccnc12	?	?	0%	8%	-1%	7%
CSc1ncc(C(=O)N2CCN(c3ccc(Cl)cc3)CC2)c(C)n1	i	i	nt	-3%	nt	nt
CCC(C)Oc1ccc(/C=C/c2[nH]c(=O)[nH]c(=O)c2[N+](=O)[O-])cc1OC (configuration not stated)	i	i	-9%	?	?	21µM*
CCCN1CNc2c(c(=O)[nH]c(=S)n2CCc2ccc(OC)cc2OC)C1	nt	nt	nt	-3%	nt	nt
C(=C\c1ccnc2ccccc12)/c1cccnc1	i	i	nt	nt	nt	nt
Oc1ccccc1-c1cc(-c2ccccc2Cl)[nH]n1	i	21µM*	-1%	15%	?	-2%
